FadD28 FP inh: inhibitors of FadD28 bisubstrate probe binding, primary screen, biochemical, fluorescence polarization, single point. inhibition, % at 12.5 µM. hit rate 0.22% among 360,000; in the data active = inhibition above about 8.5%, passing the limit was not always enough; inconclusive = no clear call, values can overlap the other calls
Y pestis TopoI: Yersinia pestis topoisomerase I inhibitors, primary screen, biochemical, cleavage product accumulation, plate reader, single point. Y. pestis Topo-I cleavage product accumulation. activity, % at 10 µM. hit rate 0.064% among 360,000. AID 504884, 2011; in the data active = activity above about 50%, passing the limit was not always enough; inconclusive = no clear call, values can overlap the other calls
BioA inh: M. tuberculosis BioA enzyme inhibitors, primary screen, biochemical, plate reader, single point, HTS. AID 602481, 2012. hit rate 0.096% among 360,000. purified M. tuberculosis BioA enzyme. 7,8-diaminopelargonic acid synthase BioA (Mycobacterium tuberculosis). inhibition, % at 9.99 µM; in the data active = inhibition above about 40%; inconclusive = no clear call, values can overlap the other calls
Vc quorum ag: inducers of Vibrio cholerae quorum light production without autoinducers, primary screen, BH1578 luxS cqsA deficient, single point. AID 588436, 2011. hit rate 0.16% among 350,000. activation, % at 18.7 µM. V. cholerae BH1578 lux reporter, luminescence, 6 h; in the data active = activation mostly above about 9.7%, no sharp cut-off; inconclusive = no clear call, values can overlap the other calls; inactive = mostly below about 3.7%
TcdB GH inh: TcdB glycohydrolase inhibitors, primary screen, biochemical, single point, plate reader | Toxin B (Clostridioides difficile), P18177 | TcdB glycohydrolase enzymatic assay | inhibition, % at 9.99 µM | hit rate 0.24% among 350,000 | AID 652162, 2013; in the data active = inhibition above about 10%
A number is an active result; i = inactive; ? = inconclusive; nt = not tested or not shown. Compounds with a hit are over-represented: about 0.61% of the library has one in this group of screens.

SMILES | FadD28 FP inh | Y pestis TopoI | BioA inh | Vc quorum ag | TcdB GH inh
COc1ccc(NC(=O)Nc2ccc3c(c2)C(=O)N([C@@H](C)CO)C[C@H](C)[C@H](CN(C)C(=O)NC2CCCCC2)O3)cc1 | nt | nt | i | nt | i
C#CCN([C@H](/C=C/C1CC1)[C@@H](O)Cc1ccccc1)[C@@H](Cc1ccccc1)C(=O)OC | nt | nt | nt | nt | i
Cc1noc(C)c1NC(=O)N(C)C[C@H]1Oc2c(NS(=O)(=O)c3ccc(Cl)cc3)cccc2C(=O)N([C@H](C)CO)C[C@H]1C | nt | nt | i | nt | i
O=C(O)c1cc(NS(=O)(=O)c2ccc(NC3CCCCC3)c([N+](=O)[O-])c2)cc(C(=O)O)c1 | i | i | nt | i | 12.9
O=C(N/N=C/c1c(O)n(Cc2ccc(F)cc2)c(=O)[nH]c1=O)c1ccccc1O | 19 | i | i | i | i
COCC(=O)N1CC2(CN(C(=O)c3ccccn3)C2)c2c(n(C)c3cc(OC)ccc23)[C@H]1CO | nt | nt | nt | nt | i
O=C(O)c1cc(N/N=C/c2ccc(N3CCOCC3)s2)ccc1Cl | 45 | i | i | i | i
CN(C)CC(=O)N1[C@H](CO)[C@H](c2ccccc2-c2cccc(C(=O)N(C)C)c2)[C@@H]1C#N | nt | nt | nt | nt | i
CSC1=NSC2=NC(=O)/C(=C/c3coc4ccc(O)cc4c3=O)C(=N)N12 | 11.9 | i | nt | i | i
N#CCC(=O)Nc1ccc(C(=O)OCC(=O)Nc2cccc(C(F)(F)F)c2)cc1 | 11 | i | nt | i | i
C[C@@H]1CN([C@H](C)CO)C(=O)c2cccc(N(C)C)c2O[C@H]1CN(C)C(=O)Nc1ccc(C(F)(F)F)cc1 | nt | nt | i | nt | i
COc1ccc(OC)c(C2NC(=O)NC(C)=C2C(=O)OC2CCCCC2)c1 (stereo not given) | i | i | i | i | i
Cc1onc(-c2c(F)cccc2Cl)c1C(=O)Nc1nc2c(s1)CCCC2 | i | i | i | i | i
COc1cc(/C=N/N2C(=O)C3C4C=CC(CC4)C3C2=O)ccc1O (stereo not given) | i | i | nt | i | 18
O=C(OCc1ccccc1)N1CCC2CC1c1cc(Cl)ccc12 (stereo not given) | i | i | i | i | i
O=C(O)c1ccc2c(c1)[C@@H]1C=CC[C@@H]1[C@H](c1ccccn1)N2 | 19 | i | i | i | nt
COc1cccc2c1C(=O)c1c(O)c3c(c(O)c1C2=O)C[C@](O)(C(C)=O)C[C@H]3O[C@@H]1C[C@@H](N)[C@@H](O)[C@@H](C)O1 | 62.0 | i | i | i | i
O=C1NC(=O)N(Cc2ccc(F)cc2)C(=O)/C1=C\c1ccc([N+](=O)[O-])s1 | 28 | i | i | i | i
COc1cc(/C=C2/C(C)=C(C#N)c3nc(N)c(C#N)c(C)c32)ccc1OCC(=O)O | nt | nt | nt | nt | i
CCNC(=O)C[C@@H]1CC[C@@H]2[C@H](COC[C@H](O)CN2C(=O)c2ccccn2)O1 | nt | nt | i | nt | i
Cc1cc(C(=O)OCC(=O)Nc2ccccc2C#N)c(C)o1 | i | i | i | 390 | i
CC1CC(=O)c2c(cc3c(-c4c(O)cc(O)c5c(O)c6c(cc45)OC(C)CC6=O)c(O)cc(O)c3c2O)O1 (stereo not given) | 13 | i | i | i | nt
Cc1c(-n2c(O)c(C3=c4ccccc4=NC3=O)sc2=S)c(=O)n(-c2ccccc2)n1C | i | i | nt | i | 18
Cc1noc(C)c1NC(=O)N1C[C@@H](O)COC[C@@H]2O[C@@H](CC(=O)NCC3CCCCC3)CC[C@H]21 | nt | nt | i | nt | i
COc1ccc2c3c(n(C)c2c1)[C@H](CO)N(C(C)=O)CC31CN(S(=O)(=O)c2ccccc2)C1 | nt | nt | nt | nt | i
SMILES | FadD28 FP inh | Y pestis TopoI | BioA inh | Vc quorum ag | TcdB GH inh
Cc1ccc(C)c(CSc2nnc([C@@H](N)C(C)C)o2)c1 | i | 90 | i | i | nt
CC(C)CN(C(=O)c1ccc(-n2cncn2)c([N+](=O)[O-])c1)C1CCS(=O)(=O)C1 (stereo not given) | 22 | i | i | i | i
O=C(Nc1ccccc1Cl)OCC#CCOC(=O)Nc1ccccc1Cl | i | 54.7 | i | i | i
CCCCC(=O)OCC(=O)C1(O)Cc2c(O)c3c(c(O)c2C(OC2CC(NC(=O)C(F)(F)F)C(O)C(C)O2)C1)C(=O)c1c(OC)cccc1C3=O (stereo not given) | ? | i | nt | i | i
COCC(=O)N1[C@H](CO)[C@H](c2ccccc2-c2cccc(OC)c2)[C@@H]1C#N | nt | nt | nt | nt | i
COc1ccc(C(=O)Nc2ccc3c(c2)C(=O)N(C)C[C@H](OC)[C@@H](C)CN(C(C)=O)[C@H](C)CO3)cc1 | nt | nt | i | nt | i
COc1ccc2c(c1OC)C(=O)OC2 | i | i | i | i | i
COc1cccc(S(=O)(=O)N2C[C@H](O)COC[C@H]3O[C@H](CC(=O)NCCCN4CCOCC4)CC[C@@H]32)c1 | nt | nt | i | nt | i
CC1(C)CC(=O)C2=C(C1)c1c(ccc3ccccc13)NC2c1cc([N+](=O)[O-])cc([N+](=O)[O-])c1O (stereo not given) | 32 | i | nt | i | i
COCC(=O)Nc1ccc2c(c1)C(=O)N(C)C[C@H](OC)[C@@H](C)CN(C(=O)Cc1ccccn1)[C@@H](C)CO2 | nt | nt | i | nt | i
COc1cc(/C=N/Nc2ccccn2)ccc1O | i | i | nt | i | 16
CC(=O)OCc1cc(-c2nn(C)c(=O)c3ccccc23)ccc1C | i | i | nt | i | i
CCOc1cc(NC(=S)NCC2CCCO2)c(OCC)cc1NC(=O)c1ccc(F)cc1 (stereo not given) | i | i | i | i | 19
COc1ccc(CCNc2oc(-c3ccc(OC)c(OC)c3)nc2C#N)cc1 | 12 | i | i | i | nt
C[C@@H]1CN([C@H](C)CO)C(=O)c2cccc(N(C)C)c2O[C@@H]1CN(C)C(=O)Nc1ccc(C(F)(F)F)cc1 | nt | nt | i | nt | 13
CCCCCCCCCCCCCCC[C@@H](O)[C@@H](N)CO | 48 | i | i | i | i
O=C(C[C@@H]1C[C@@H]2c3cc(NC(=O)CC4CC4)ccc3O[C@@H]2[C@H](CO)O1)NCc1ccc(Cl)cc1 | nt | nt | i | nt | i
O=C(C[C@H]1CC[C@H]2[C@@H](COC[C@@H](O)CN2Cc2ccccc2)O1)NCCc1ccccc1 | nt | nt | i | nt | 15
C[C@H]1CN([C@@H](C)CO)S(=O)(=O)c2ccc(-c3ccncc3)cc2O[C@@H]1CN(C)Cc1ccccc1 | nt | nt | i | nt | i
CNC[C@H]1OCCCC[C@H](C)Oc2ccc(NS(=O)(=O)c3c(C)noc3C)cc2C(=O)N([C@H](C)CO)C[C@H]1C | nt | nt | i | nt | nt
Cc1ccc(S(=O)(=O)N(C)C[C@@H]2Oc3ccc(NC(=O)CCC(F)(F)F)cc3CC(=O)N([C@H](C)CO)C[C@@H]2C)cc1 | nt | nt | i | nt | i
Cc1cccc(S(=O)(=O)N2CCCCN3[C@H](CO)[C@@H](c4ccc(-c5ccccc5)cc4)[C@@H]3C2)c1 | nt | nt | i | nt | i
CC(Oc1ccc2c(-c3ccccc3)cc(=O)oc2c1)C(=O)N1CCOCC1 (stereo not given) | i | i | i | i | i
Cc1ccc(S(=O)(=O)Nc2cccc3c2O[C@@H](CN(C)C(=O)Nc2ccc4c(c2)OCO4)[C@H](C)CN([C@@H](C)CO)C3=O)cc1 | 11 | i | i | i | i
COc1ccccc1Nc1ccc2c(O)cc(S(=O)(=O)O)cc2c1 | 70 | i | i | i | i
SMILES | FadD28 FP inh | Y pestis TopoI | BioA inh | Vc quorum ag | TcdB GH inh
O=C(CCCN1C(=O)/C(=C/c2ccco2)SC1=S)Nc1cccc(C(=O)O)c1 | 18 | i | nt | i | i
COc1cccc(-c2ccccc2[C@H]2[C@@H](CO)N(C(=O)Cc3ccccc3)[C@H]2C#N)c1 | nt | nt | nt | nt | i
O=C(C[C@@H]1CC[C@H](NC(=O)CN2CCOCC2)[C@H](CO)O1)NC1CCC1 | nt | nt | i | nt | i
COc1cc(/C(C)=N/NC(=O)CSc2nnc(C)s2)ccc1O | i | i | i | i | 11
O=C1CC(C(=O)N2CCN(c3ccc(F)cc3)CC2)CN1CCc1ccccc1 (stereo not given) | i | i | i | i | i
Cc1cc(O)c2c(c1)C(=O)C13C(=C2O)C(=O)[C@H]2[C@@H](O)[C@@H]1[C@H]1[C@H](O)[C@@H]3C(=O)C3=C(O)c4c(O)cc(C)cc4C(=O)C312 (stereo not given in full) | i | 403 | i | i | nt
O=C(OCc1ccccc1)N1CCC2CC1c1c(Cl)cccc12 (stereo not given) | i | 59 | i | i | i
